Bioassay records (PubChem)
Only some compounds are listed: those with a hit (about 2.9% of all), similar ones and a draw of the others.
Peg3 promoter: reduces Peg3 promoter-driven luciferase expression in HeLa | HeLa PEG-Prom luciferase reporter, luminescence, overnight | inhibition, % at 20 µM | hit rate 1.7% among 360,000 | AID 588405;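 active = inhibition of at least 50% at 20 µM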
KKLEB tox: counter-screen for CF NF-kB inhibitors: cytotoxicity. KKLEB CF airway cells viability, ATPlite luminescence, overnight; active compounds read low; cells stimulated with P. aeruginosa culture filtrate. AID 602141. hit rate 0.36% among 360,000. activity change (cytotoxicity), % at 5 µM;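 active = corrected activity change at or below -50% at 5 µM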
HIF-2a block: blocks HIF-2a reporter activity; 786-0 RCC cells HIF-2a reporter, luciferase luminescence, overnight; inhibition, % at 18.8 µM; hit rate 0.72% among 360,000;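 active = inhibition of the luminescence signal of 40% or more relative to plate controls, in a single-dose primary screen at 18.75 µM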
CF NFkB inh: cystic fibrosis NF-kB activation inhibition; KKLEB NF-kB-GFP reporter, PAF-induced, GFP fluorescence overnight; inhibition, % at 5 µM; hit rate 0.86% among 360,000; AID 588850;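 active = at least 50% inhibition at 5 µM, scaled per plate between neutral and stimulator controls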;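 note: PAF is a Pseudomonas aeruginosa culture filtrate used as stimulus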
EBV LMP1 NFkB: inhibitors of Epstein-Barr LMP1-induced NF-kappaB reporter; LMP1-induced NF-kappaB luciferase reporter cells, luminescence; inhibition, % at 12.5 µM; hit rate 0.69% among 350,000; AID 504558; in the data active = inhibition above about 41%
Shn3 3UTR inh: Schnurri-3 reporter inhibition in Clone20 osteoblasts. Clone20 osteoblast Shn3 3'UTR firefly luciferase, 24 h. inhibition, % at 12.5 µM. hit rate 0.52% among 360,000. AID 588674;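 active = mean inhibition of at least 75% with every replicate also reaching 75%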
Hits are given with their value; - = inactive; . = no result given.

SMILES | Peg3 promoter | KKLEB tox | HIF-2a block | CF NFkB inh | EBV LMP1 NFkB | Shn3 3UTR inh
C=CCNC(=S)N/N=C/c1cn(-c2ccccc2)nc1-c1ccc(OC)cc1 | - | -52.8 | - | 53.2 | - | -
Cc1ccc([C@H]2N[C@]3(CCCN(Cc4ccco4)C3=O)[C@H]3C(=O)N(C)C(=O)[C@@H]23)cc1 | - | - | - | - | - | -
C/C(Cl)=C\Cn1c(NCCc2ccccc2)nc2c1c(=O)n(C)c(=O)n2C | - | - | - | - | - | 88
Fc1ccc(-c2nnc(-n3nnc4ccccc43)c3ccccc23)cc1 | - | - | - | - | 53 | -
O=C(/C=C/c1ccncc1)c1ccc(NC(=O)c2ccccc2F)cc1 | 103 | - | - | 72 | - | 89
C[C@@H]1CCCCO[C@H](CN(C)Cc2ccccc2)[C@@H](C)CN([C@H](C)CO)C(=O)c2cc(NC(=O)c3ccccc3)ccc2O1 | - | - | - | - | - | 90
CCCN1CCN(CCCNC(=S)Nc2ccc3nc(N4CCN(CC)CC4)cc(C)c3c2)CC1 | - | - | - | - | - | .
CCOC(=O)N1c2ccccc2Sc2ccccc21 | - | - | - | - | - | -
COC(=O)CN1CCN(C(=O)c2ccco2)CC1 | - | - | - | - | - | -
O=C(Nc1nc(-c2ccccc2)cs1)c1ccc2c(c1)S(=O)(=O)c1ccccc1C2=O | - | -57 | - | - | - | -
Cc1cc(C)c(S(=O)(=O)/N=C2/C=C(SCC(=O)O)C(=O)c3ccccc32)cc1C | - | - | - | 56 | - | -
Cc1ccc(NC2(C#N)CCCC2)cc1 | - | - | - | - | - | -
OCCN(CCO)c1ccc(C(c2ccccc2Cl)c2ccc(N(CCO)CCO)cc2Cl)c(Cl)c1 | 59 | - | - | - | - | -
CC(CN1CCCCC1)OC(=O)c1ccc2c(c1)OCO2 (centres undefined) | - | - | - | - | 43.1 | -
COc1ccc(N2CCN(c3nc(NCCc4ccc(OC)c(OC)c4)nc(OC)n3)CC2)cc1 | 67 | - | - | - | - | -
O=C(CCCN1C(=O)/C(=C/c2ccccc2Cl)SC1=S)NNC(=O)c1ccncc1 | - | - | 82.2 | - | - | -
Cc1ccc(C(=O)N(c2c(C)n(C)n(-c3ccccc3)c2=O)C(C)C)cc1 | - | - | - | - | - | -
O=C(CN1C(=O)/C(=C\C=C\c2ccccc2)SC1=S)Nc1ccc(F)cc1 | - | - | - | - | - | -
CCOC(=O)c1c(CSC(=N)N)n(-c2ccc(Br)cc2)c2cc(Br)c(OC(C)=O)cc12 | - | - | - | - | - | -
Cc1ccc(S(=O)(=O)N(C)CCCC(=O)Nc2cccc3ccccc23)cc1 | - | - | - | - | - | -
Cn1cc(P(=S)(N2CCOCC2)N2CCOCC2)cc1P(=S)(N1CCOCC1)N1CCOCC1 | - | - | - | - | - | -
CCOC(=O)c1c(CSc2nc(C)cc(C)c2C#N)n(C)c2cc(Br)c(OC(C)=O)cc12 | - | -54.6 | - | - | 50.2 | -
c1ccc(-c2nnnn2-c2ccccc2)cc1 | - | - | - | - | - | -
N#Cc1ccc(CN2CCN(C(=O)CNC(=O)Cc3ccccc3)CC2)cc1 | - | - | - | - | - | -
Cc1c(C(=O)Nc2cccc(Cl)c2)oc2ccc(S(=O)(=O)N3CCC4(CC3)OCCO4)cc12 | 58 | - | - | - | - | -
SMILES | Peg3 promoter | KKLEB tox | HIF-2a block | CF NFkB inh | EBV LMP1 NFkB | Shn3 3UTR inh
CCC(=O)Nc1ccc(-c2ccc(N3CCC(C)CC3)nn2)cc1 | - | - | - | - | - | -
O=C(Cc1ccccc1Cl)Nc1cc(S(=O)(=O)N2CCOCC2)ccc1N1CCOCC1 | - | - | - | - | - | -
CCC(=O)OCC(=O)[C@@]1(OC(=O)CC)[C@@H](C)C[C@H]2[C@@H]3CCC4=CC(=O)C=C[C@]4(C)[C@@]3(Cl)[C@@H](O)C[C@@]21C | - | - | - | 67 | - | -
C[C@H](O)C(=O)C1=Nc2c(nc(N)[nH]c2=O)NC1 | - | -95 | - | - | - | -
O=C(NNc1ccccc1)C(=O)NNS(=O)(=O)c1ccc(CCCl)cc1 | - | - | - | - | - | 85.8
Cc1c(Cl)cccc1NC(=S)/C(=C(\[O-])c1ccc(Cl)s1)[n+]1ccccc1 | 58 | - | - | - | - | -
CCC(=O)NNc1nc2c(C)cc(C)cc2s1 | - | - | - | - | - | -
COc1cc(/C=C2/CCCC(C(=O)C(F)(F)F)=C2O)ccc1O | - | - | - | - | - | -
Cc1cc(=O)oc2cc(O)cc(O)c12 | - | - | - | - | - | -
O=C(Cc1ccccc1)NNC(=O)c1ccc(Br)o1 | - | - | - | - | - | -
Cc1ccc(-c2nnc(N3CCC(C)CC3)c3ccccc23)cc1C | - | - | - | - | - | 90.5
COc1ccc(OC)c2c1sc(=NC(=O)c1ccco1)n2C | - | - | - | - | 53 | -
COc1ccc(Nc2cc(NCCCO)c([N+](=O)[O-])c3nonc23)cc1 | - | - | - | - | - | -
CCOCCCNC(=O)/C(C#N)=C/c1ccc(-c2ccc(S(=O)(=O)N3CCOCC3)cc2)o1 | - | - | - | - | - | -
COC(=O)c1ccc2c(=O)n(Cc3ccc(C(=O)NCCCN4CCC(C)CC4)cc3)c(=S)[nH]c2c1 | - | - | - | - | - | -
CC(=O)C12OC(C)(C)OC1CC1C3CCC4=CC(=O)C=CC4(C)C3(F)C(O)CC12C (centres undefined) | - | - | - | 79 | - | -
CC(=O)Nc1cc(-c2ccc(C(=O)N3CCOCC3)cc2)cn2c(-c3ccc(C(C)=O)cc3)cnc12 | - | - | - | - | . | -
COC(=O)c1cc(S(=O)(=O)NCC2CCN(Cc3ccccc3F)CC2)c[nH]1 | - | - | - | - | - | -
CC1CCCC(NC(=O)CSc2ncccn2)C1C (centres undefined) | - | - | - | - | - | -
O=C(NCC(=O)N(c1ccccc1F)C(C(=O)NC1CCCC1)c1ccncc1)c1ccco1 (centres undefined) | - | - | - | - | - | -
CCCCNCC(O)(c1ccc(Cl)cc1)c1ccc(Cl)cc1 | 63 | - | - | - | - | -
CC(C)C[C@H](NC(=O)OC(C)(C)C)c1nnc(SCc2ccccc2)o1 | - | - | - | - | - | -
COc1ccc(N=Nc2cc(-c3ccccc3)ccc2O)cc1 | - | - | - | - | - | -
Cc1ccccc1NNC(=O)C(=O)NNc1ccccc1C | - | - | - | - | - | -
